Legend:
[1] = biological target: T1, Serine/threonine-protein kinase D2 (Homo sapiens) (UniProt Q9BZL6); details: at 1 µM;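 also: mean value of PRKD2 inhibition, from the GSK PKIS screening panel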
T1 sequence (whole entry): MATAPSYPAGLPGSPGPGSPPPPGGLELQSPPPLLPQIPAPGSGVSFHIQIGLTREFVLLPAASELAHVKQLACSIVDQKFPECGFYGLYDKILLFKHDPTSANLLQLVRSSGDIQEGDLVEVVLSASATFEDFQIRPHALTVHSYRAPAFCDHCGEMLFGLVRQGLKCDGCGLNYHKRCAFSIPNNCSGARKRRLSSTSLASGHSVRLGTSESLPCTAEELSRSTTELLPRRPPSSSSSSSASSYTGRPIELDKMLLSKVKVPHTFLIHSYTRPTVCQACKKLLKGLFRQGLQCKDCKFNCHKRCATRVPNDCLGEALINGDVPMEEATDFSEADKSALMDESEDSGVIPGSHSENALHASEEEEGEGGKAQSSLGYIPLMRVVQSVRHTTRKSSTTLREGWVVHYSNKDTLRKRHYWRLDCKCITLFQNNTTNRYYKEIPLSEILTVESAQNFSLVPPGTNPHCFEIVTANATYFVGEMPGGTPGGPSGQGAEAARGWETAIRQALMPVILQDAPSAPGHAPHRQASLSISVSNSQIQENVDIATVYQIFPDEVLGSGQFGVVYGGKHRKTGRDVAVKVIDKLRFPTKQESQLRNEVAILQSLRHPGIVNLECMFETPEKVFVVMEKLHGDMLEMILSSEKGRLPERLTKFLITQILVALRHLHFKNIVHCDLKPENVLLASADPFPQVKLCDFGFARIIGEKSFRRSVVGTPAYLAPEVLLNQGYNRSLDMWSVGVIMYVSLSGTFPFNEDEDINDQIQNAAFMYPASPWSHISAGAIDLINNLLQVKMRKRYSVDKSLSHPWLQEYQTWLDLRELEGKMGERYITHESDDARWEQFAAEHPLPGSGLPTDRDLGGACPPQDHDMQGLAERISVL

[2] = biological target: T2, Serine/threonine-protein kinase D3 (Homo sapiens) (UniProt O94806); details: at 0.1 µM
T2 sequence (whole entry): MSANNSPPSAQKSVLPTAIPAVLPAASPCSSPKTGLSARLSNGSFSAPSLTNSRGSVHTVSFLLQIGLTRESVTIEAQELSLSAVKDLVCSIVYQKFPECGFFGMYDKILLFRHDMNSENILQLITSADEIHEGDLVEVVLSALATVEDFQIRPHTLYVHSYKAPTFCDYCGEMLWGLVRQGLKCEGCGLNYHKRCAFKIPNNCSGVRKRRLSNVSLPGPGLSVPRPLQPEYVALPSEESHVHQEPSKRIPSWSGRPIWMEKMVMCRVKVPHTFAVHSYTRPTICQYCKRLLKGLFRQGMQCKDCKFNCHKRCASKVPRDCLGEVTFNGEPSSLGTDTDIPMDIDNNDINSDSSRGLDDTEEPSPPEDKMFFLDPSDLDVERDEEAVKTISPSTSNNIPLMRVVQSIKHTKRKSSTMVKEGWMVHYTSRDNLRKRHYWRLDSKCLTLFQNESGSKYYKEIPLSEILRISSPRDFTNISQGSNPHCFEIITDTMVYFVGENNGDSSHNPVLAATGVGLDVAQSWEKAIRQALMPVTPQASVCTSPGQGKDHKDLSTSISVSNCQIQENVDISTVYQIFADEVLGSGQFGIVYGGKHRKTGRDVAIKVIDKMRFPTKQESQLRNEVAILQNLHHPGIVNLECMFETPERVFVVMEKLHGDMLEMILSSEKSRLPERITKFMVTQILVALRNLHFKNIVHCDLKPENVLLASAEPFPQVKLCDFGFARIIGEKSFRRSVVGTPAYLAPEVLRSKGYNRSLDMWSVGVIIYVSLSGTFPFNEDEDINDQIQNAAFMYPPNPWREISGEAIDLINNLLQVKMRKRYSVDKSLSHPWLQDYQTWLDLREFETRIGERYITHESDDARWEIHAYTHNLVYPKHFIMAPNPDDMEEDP

[3] = biological target: T2, Serine/threonine-protein kinase D3 (Homo sapiens); details: at 1 µM
[4] = biological target: T3, cGMP-dependent protein kinase 1 (Homo sapiens) (UniProt Q13976); details: at 0.1 µM
T3 sequence (whole entry): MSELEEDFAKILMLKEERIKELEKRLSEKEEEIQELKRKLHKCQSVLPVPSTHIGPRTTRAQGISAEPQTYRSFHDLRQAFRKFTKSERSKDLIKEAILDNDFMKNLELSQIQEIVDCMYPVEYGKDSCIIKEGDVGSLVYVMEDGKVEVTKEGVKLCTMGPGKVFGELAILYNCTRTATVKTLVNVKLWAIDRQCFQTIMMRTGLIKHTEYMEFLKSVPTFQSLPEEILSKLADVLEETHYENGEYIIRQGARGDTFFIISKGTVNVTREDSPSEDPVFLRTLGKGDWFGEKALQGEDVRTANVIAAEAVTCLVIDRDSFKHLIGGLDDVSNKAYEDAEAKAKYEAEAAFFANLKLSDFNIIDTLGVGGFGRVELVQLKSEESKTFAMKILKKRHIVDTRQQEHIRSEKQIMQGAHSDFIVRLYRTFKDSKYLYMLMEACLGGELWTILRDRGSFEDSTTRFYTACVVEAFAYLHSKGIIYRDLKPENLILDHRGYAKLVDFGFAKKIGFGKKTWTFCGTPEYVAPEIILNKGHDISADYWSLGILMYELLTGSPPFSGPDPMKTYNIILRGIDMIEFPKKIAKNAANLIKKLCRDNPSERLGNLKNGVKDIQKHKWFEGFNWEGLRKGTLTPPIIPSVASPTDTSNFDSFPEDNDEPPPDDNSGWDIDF

[5] = biological target: T3, cGMP-dependent protein kinase 1 (Homo sapiens); details: at 1 µM
[6] = biological target: T4, cGMP-dependent protein kinase 2 (Homo sapiens) (UniProt Q13237); details: at 0.1 µM
T4 sequence (whole entry): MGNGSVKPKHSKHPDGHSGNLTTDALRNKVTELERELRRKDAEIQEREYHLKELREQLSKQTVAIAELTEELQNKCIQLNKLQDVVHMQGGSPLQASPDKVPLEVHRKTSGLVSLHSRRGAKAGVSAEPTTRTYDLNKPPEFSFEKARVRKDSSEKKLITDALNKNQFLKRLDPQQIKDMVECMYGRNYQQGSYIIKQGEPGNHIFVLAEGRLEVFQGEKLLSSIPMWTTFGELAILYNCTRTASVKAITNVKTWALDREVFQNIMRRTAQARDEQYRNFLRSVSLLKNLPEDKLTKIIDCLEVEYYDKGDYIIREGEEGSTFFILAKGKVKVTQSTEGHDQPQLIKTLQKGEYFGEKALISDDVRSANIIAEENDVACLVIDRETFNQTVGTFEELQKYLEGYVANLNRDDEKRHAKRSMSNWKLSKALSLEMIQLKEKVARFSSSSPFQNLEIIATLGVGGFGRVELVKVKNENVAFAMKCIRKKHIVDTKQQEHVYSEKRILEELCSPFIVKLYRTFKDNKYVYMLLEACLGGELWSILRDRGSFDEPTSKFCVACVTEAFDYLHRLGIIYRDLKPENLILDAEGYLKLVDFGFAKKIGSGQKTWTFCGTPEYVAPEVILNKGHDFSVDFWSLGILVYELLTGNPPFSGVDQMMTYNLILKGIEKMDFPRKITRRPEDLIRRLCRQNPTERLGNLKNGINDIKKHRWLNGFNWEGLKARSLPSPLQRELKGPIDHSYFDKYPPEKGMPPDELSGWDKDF

[7] = biological target: T4, cGMP-dependent protein kinase 2 (Homo sapiens); details: at 1 µM
[8] = biological target: T5, cAMP-dependent protein kinase catalytic subunit PRKX (Homo sapiens) (UniProt P51817); details: at 0.1 µM
T5 sequence (whole entry): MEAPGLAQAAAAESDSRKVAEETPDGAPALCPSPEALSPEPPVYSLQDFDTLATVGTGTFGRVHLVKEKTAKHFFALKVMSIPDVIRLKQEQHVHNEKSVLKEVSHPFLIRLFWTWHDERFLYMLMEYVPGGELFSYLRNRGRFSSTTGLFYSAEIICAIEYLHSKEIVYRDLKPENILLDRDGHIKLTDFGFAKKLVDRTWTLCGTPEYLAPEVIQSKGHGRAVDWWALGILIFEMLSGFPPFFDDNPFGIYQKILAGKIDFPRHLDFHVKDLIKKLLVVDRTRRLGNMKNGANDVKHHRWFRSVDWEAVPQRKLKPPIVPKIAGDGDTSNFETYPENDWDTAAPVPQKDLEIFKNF

[9] = biological target: T5, cAMP-dependent protein kinase catalytic subunit PRKX (Homo sapiens); details: at 1 µM
[10] = biological target: Rho-associated protein kinase 1 (Homo sapiens) (UniProt Q13464); details: at 0.1 µM
Rho-associated protein kinase 1 (Homo sapiens), sequence (Q13464 2-1354 limits assumed): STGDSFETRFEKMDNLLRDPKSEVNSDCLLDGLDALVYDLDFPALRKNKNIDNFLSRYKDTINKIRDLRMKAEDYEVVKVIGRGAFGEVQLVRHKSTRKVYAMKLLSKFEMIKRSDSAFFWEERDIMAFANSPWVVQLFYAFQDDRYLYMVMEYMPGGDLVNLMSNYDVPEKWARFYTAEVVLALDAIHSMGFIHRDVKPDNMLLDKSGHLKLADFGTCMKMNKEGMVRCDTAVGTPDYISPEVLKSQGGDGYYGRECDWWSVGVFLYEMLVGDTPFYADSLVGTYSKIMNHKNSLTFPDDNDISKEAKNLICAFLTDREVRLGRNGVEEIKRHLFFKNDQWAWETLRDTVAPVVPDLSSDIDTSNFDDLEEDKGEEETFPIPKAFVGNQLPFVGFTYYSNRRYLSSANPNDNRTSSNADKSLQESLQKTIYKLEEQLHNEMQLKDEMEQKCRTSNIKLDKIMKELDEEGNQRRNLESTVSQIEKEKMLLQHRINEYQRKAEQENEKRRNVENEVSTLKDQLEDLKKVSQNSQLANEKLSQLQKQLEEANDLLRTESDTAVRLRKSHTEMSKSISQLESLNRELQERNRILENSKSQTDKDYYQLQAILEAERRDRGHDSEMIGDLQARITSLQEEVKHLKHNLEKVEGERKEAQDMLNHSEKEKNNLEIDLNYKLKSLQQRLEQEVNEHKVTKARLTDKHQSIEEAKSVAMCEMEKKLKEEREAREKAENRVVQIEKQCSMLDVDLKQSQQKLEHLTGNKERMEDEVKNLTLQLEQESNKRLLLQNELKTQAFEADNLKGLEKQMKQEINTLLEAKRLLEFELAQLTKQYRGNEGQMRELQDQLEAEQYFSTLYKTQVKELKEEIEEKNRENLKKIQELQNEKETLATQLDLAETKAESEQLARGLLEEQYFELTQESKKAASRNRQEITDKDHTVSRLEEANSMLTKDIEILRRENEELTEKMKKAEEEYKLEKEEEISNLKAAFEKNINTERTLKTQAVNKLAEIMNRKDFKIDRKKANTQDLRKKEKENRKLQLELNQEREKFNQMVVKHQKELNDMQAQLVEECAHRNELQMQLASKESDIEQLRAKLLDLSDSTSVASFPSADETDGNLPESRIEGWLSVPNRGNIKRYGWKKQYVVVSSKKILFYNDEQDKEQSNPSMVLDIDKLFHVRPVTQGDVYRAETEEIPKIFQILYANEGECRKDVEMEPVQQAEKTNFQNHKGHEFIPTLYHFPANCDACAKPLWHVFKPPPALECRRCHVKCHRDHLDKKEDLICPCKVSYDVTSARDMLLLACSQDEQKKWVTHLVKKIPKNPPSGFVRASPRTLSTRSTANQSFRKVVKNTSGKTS

[11] = biological target: Rho-associated protein kinase 1 (Homo sapiens) (UniProt Q13464); details: at 1 µM
[12] = biological target: Rho-associated protein kinase 2 (Homo sapiens) (UniProt O75116); details: at 0.1 µM
Rho-associated protein kinase 2 (Homo sapiens), sequence (O75116 whole entry, looked up): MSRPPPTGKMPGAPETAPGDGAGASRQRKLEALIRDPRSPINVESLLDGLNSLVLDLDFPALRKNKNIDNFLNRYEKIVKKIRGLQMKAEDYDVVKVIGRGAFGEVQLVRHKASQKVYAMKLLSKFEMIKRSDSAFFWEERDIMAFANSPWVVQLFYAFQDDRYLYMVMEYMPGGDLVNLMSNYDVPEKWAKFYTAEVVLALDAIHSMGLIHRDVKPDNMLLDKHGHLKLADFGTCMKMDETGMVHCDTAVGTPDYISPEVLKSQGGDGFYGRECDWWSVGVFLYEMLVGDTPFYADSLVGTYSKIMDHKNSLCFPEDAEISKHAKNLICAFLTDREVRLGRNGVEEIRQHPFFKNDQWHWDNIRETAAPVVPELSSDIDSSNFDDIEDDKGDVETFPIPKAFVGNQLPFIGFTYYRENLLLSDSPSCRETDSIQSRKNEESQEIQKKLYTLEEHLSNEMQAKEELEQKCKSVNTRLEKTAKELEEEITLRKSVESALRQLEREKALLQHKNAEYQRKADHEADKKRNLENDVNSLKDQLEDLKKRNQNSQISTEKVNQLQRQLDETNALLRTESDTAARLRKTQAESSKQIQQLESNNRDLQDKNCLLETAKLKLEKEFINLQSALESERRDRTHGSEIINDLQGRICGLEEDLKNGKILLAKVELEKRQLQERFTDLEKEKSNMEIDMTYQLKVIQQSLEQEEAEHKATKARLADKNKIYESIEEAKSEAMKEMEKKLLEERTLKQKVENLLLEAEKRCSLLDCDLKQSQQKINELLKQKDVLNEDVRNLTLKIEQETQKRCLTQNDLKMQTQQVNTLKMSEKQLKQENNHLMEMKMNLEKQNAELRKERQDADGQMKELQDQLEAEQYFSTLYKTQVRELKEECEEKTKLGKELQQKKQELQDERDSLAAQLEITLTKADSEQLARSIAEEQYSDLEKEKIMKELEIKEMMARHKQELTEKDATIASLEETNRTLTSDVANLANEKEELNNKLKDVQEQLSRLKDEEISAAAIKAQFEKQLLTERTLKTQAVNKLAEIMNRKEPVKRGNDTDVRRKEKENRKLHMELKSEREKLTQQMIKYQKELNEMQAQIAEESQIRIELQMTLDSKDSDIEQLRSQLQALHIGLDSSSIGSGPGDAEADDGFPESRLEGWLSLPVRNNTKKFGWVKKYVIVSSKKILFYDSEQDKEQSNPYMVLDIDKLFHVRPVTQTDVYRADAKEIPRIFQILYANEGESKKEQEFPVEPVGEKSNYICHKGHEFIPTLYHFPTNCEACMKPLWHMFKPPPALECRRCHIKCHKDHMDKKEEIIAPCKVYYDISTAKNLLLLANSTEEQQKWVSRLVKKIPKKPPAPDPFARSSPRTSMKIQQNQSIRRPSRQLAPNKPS

[13] = biological target: Rho-associated protein kinase 2 (Homo sapiens) (UniProt O75116); details: at 1 µM
[14] = biological target: Ribosomal protein S6 kinase alpha-1 (Homo sapiens) (UniProt Q15418); details: at 0.1 µM
[15] = biological target: Ribosomal protein S6 kinase alpha-1 (Homo sapiens) (UniProt Q15418); details: at 1 µM
[16] = biological target: Ribosomal protein S6 kinase alpha-3 (Homo sapiens) (UniProt P51812); details: at 0.1 µM
Ribosomal protein S6 kinase alpha-3 (Homo sapiens), sequence (P51812 whole entry): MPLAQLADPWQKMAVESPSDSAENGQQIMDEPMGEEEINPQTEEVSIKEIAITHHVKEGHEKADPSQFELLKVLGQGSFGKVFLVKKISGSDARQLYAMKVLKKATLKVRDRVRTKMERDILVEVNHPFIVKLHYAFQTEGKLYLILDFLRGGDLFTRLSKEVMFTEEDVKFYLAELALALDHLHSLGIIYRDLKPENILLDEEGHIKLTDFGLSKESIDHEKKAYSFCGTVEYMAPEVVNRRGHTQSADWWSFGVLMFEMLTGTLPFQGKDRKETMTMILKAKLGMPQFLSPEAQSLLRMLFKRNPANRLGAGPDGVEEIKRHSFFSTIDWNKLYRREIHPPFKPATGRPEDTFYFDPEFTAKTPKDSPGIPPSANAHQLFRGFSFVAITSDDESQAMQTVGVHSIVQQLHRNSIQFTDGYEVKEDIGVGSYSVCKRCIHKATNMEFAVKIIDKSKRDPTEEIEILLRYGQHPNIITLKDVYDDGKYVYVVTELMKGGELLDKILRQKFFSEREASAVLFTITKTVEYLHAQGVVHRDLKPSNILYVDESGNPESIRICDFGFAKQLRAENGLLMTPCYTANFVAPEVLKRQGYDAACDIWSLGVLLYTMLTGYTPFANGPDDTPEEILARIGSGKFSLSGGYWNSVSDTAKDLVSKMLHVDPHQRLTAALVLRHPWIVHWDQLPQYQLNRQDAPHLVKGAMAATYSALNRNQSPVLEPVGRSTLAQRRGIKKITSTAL

[17] = biological target: Ribosomal protein S6 kinase alpha-3 (Homo sapiens) (UniProt P51812); details: at 1 µM
[18] = biological target: Ribosomal protein S6 kinase alpha-2 (Homo sapiens) (UniProt Q15349); details: at 0.1 µM
Ribosomal protein S6 kinase alpha-2 (Homo sapiens), sequence (Q15349 whole entry): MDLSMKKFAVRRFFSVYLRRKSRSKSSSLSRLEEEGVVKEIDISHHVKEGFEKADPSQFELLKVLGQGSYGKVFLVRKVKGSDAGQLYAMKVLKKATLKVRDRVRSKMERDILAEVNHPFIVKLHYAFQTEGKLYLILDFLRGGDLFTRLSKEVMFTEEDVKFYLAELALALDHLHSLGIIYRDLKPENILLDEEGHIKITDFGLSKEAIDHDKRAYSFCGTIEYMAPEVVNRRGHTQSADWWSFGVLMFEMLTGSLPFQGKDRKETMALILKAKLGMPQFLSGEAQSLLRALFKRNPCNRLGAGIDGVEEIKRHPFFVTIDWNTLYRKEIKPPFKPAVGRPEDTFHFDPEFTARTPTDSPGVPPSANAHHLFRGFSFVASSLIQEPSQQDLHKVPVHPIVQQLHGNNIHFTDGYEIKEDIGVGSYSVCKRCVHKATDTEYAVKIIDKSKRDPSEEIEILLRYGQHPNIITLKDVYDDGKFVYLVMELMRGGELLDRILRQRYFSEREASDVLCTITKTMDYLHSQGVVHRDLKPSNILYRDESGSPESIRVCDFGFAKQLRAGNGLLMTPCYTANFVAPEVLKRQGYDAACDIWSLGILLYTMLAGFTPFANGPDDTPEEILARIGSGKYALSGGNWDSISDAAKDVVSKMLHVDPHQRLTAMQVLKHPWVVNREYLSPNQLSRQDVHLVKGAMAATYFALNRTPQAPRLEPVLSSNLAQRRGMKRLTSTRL

[19] = biological target: Ribosomal protein S6 kinase alpha-2 (Homo sapiens) (UniProt Q15349); details: at 1 µM
[20] = biological target: Ribosomal protein S6 kinase alpha-6 (Homo sapiens) (UniProt Q9UK32); details: at 0.1 µM;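 also: reported value is the mean inhibition of RSK4, from the GSK PKIS kinase inhibitor screen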
Ribosomal protein S6 kinase alpha-6 (Homo sapiens), sequence (Q9UK32 whole entry): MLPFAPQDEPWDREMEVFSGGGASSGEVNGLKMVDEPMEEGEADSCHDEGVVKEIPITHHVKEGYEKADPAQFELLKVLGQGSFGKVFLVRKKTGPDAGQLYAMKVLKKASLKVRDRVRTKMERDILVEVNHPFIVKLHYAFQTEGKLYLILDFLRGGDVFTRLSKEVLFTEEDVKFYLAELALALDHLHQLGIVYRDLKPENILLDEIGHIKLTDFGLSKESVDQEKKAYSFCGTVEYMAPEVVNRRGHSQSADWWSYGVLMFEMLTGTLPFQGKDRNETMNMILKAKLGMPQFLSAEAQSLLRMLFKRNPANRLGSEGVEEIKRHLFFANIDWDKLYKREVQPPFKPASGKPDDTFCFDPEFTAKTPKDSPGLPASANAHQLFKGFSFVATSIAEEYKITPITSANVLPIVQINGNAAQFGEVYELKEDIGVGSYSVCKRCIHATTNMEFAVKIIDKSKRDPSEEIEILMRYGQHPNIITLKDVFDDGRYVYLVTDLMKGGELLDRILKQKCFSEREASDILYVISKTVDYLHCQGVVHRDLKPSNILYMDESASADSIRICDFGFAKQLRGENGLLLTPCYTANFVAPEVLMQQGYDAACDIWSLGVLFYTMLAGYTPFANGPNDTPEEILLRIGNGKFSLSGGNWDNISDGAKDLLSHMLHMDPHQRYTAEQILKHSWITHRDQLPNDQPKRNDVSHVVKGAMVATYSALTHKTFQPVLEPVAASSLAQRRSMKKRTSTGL

Structure (SMILES)	inhibition [1] [%]	inhibition [2] [%]	inhibition [3] [%]	inhibition [4] [%]	inhibition [5] [%]	inhibition [6] [%]	inhibition [7] [%]	inhibition [8] [%]	inhibition [9] [%]	inhibition [10] [%]	inhibition [11] [%]	inhibition [12] [%]	inhibition [13] [%]	inhibition [14] [%]	inhibition [15] [%]	inhibition [16] [%]	inhibition [17] [%]	inhibition [18] [%]	inhibition [19] [%]	inhibition [20] [%]
CCS(=O)(=O)c1ccc(OC)c(Nc2ncc(-c3cccc(C(C)=O)c3)o2)c1	1	2.85	1.31	1.67	2.08	-0.65	2.63	1.59	3.12	0.01	2.14	1.98	6.73	2.43	5.75	1.27	3.54	0.6	3.67	1
COc1cc(N2CCN(C(C)C)CC2)ccc1Nc1nc(Nc2cccc3ncccc23)c2cc[nH]c2n1	4.37	-0.78	4.56	-1.01	2.36	0.84	0.42	0.02	-0.18	0.12	0.37	0.02	0.45	0.19	3.05	1.66	5.2	1.37	3.33	0.58
N#Cc1cccc(Nc2ncc(-c3ccccc3)o2)c1	2.25	1.91	1.02	-0.54	3.32	0.03	1.45	1.09	2.62	0.04	0.71	2	6.5	0.19	3.79	0.02	1.64	1.14	1.32	-0.19

Source: ChEMBL document CHEMBL1961873, “Compounds: GSK PKIS; Assays: Nanosyn kinase panel” (2012)
